According to publication PMC12136788:
Over roughly 24,000 sequences, “enrichment r” has its median near 0.99; the highest 2% begin near 3.7. Only a sample is shown.

T1: UNK ZnF1-3 (human, UniProt Q9C0B0 31-174)
T1 sequence: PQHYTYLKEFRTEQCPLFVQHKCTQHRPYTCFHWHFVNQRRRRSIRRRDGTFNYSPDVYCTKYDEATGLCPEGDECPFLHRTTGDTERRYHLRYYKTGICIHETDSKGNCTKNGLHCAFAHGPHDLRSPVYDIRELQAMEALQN

B1: chr3:132387698:132387699:+_ENSG00000081307_ENST00000264991|hu_hu|FALSE|FALSE (ssRNA)
RNA: GGGAGUUCUACAGUCCGACGAUCUUGAACUUUACUUAAUCCUGCUUGAUGAGGUUGGAAGAAAAGUCUAUUCAUAUUGGCUAGUUCCACCUUGUCAUAAUCAAAGAGUAGCAACUUACCAAUGCCACAUCUUGUCAGCAUUUCCAACAGAGGAUUGAGCAUCA
B2: chr6:40197388:40197389:+_ENSMUSG00000057716_ENSMUST00000061740|mus_mus|mus_mus_mus_hu_False|18_58 (ssRNA)
RNA: GGGAGUUCUACAGUCCGACGAUCGAGACACUGGGGUGGAUUUAUUCCACCUCUGUUUGGGUGCUAGCCACUAAGACAGCUAUUUUGGGAUUCAUGGCCUUGAAUAUCAAGAGGGAAGGGACGAGAAUGGAAAGAGUCAAGAGUCAACAGAGGAUUGAGCAUCA
B3: chr11:98549071:98549072:+_ENSMUSG00000017221_ENSMUST00000017365|mus_hu|FALSE|FALSE (ssRNA)
RNA: GGGAGUUCUACAGUCCGACGAUCAUCCAGCUUGUCCAGGAACUCAUAGACCCGGGCGUGAUAAUAGUAACACUUUGCGGCUACAAGGUCUAGGGCCCGGCGGUUCUGAGUACUGAUCUUCUGCAUCAGAUCAUCAGAGAUCUUCAACAGAGGAUUGAGCAUCA
B4: chr15:103023242:103023243:-_ENSMUSG00000009575_ENSMUST00000118152|mus_mus|motif|central (ssRNA)
RNA: GGGAGUUCUACAGUCCGACGAUCAACUAGCAGCAUUGAUGAGGGGUUAAGGGAUUGGGGACAGAAACUCACCAAGGUCACGGAGUACUUCCAAACUUGGAAGUAGCUCAGUGAGGGCUAAAAAAACUUCGACUGAAGGUAUCCCAACAGAGGAUUGAGCAUCA
B5: chr7:99968543:99968544:+_ENSMUSG00000030643_ENSMUST00000032879|mus_mus|FALSE|FALSE (ssRNA)
RNA: GGGAGUUCUACAGUCCGACGAUCAAAGACCCUGAGUGAAUCUUCGGACUAGGCACGUCUUUCCCACUCCAGCGUUGCCAAUUAAAACAAUUUUGAACAGGAAAUCAUAAUCUUCCAUACUCAUUUACACAGCUGGUUUGGGAUCAACAGAGGAUUGAGCAUCA
B6: chr4:56883625:56883626:-_ENSMUSG00000055296_ENSMUST00000068792|mus_mus|FALSE|FALSE (ssRNA)
RNA: GGGAGUUCUACAGUCCGACGAUCUAUAGGCGUGCGCCACCACGCCCGGGUUUAAAAUGUGUAGACCAGGCUGGCCUCGAACUCGCGAUCCUCCUGCUUCUGCCUCCUUCAGCAAAUCCUACUGGCGUGCGCCACCACAACCAGCAACAGAGGAUUGAGCAUCA
B7: 24016654_24036560_782_3pUTR_ENSMUSG00000024277_ENSMUST00000025127|mouse|control|control (ssRNA)
RNA: GGGAGUUCUACAGUCCGACGAUCCGUUUCUAAAUCUUUGUCAGAUCUGGAUGCAGAGCCACUGGAUGAAGCCCUUUUGGCAGACGAGGGGCGAGAAGGUGUGGAUCCUGGCUUAGAUGCAGGACUUGACUUAGCCGCGCCUGCCAACAGAGGAUUGAGCAUCA
B8: chr11:77340908:77340909:-_ENSG00000074201_ENST00000525064|hu_mus|FALSE|FALSE (ssRNA)
RNA: GGGAGUUCUACAGUCCGACGAUCGUUUGGAUCCCUGGACACCGCAUGUAAACUAAUGGUGGGGUAUUCCAGUGAGAAUCCUAAUCCCGAACCAUCUAACCAGGACAGGCGGCUCUCCGCGAUGUAAAGCGUGCCGGUGCCGAGCAACAGAGGAUUGAGCAUCA
B9: chr11:115359427:115359428:-_ENSMUSG00000020737_ENSMUST00000021083|mus_hu|motif|central (ssRNA)
RNA: GGGAGUUCUACAGUCCGACGAUCUGCAGUUCACAAGCAUGGAGGAAACAGACAGAACGACAGCGUUCAGGACAGUCAGAGCGGACCCAAGACGAGGCUGGACUUGCCGCCAGGGGGAUUUCUUCUGGAUGGCACUGGGGCCGGCAACAGAGGAUUGAGCAUCA
B10: chr11:63961690:63961691:+_ENSG00000168439_ENST00000305218|hu_mus|FALSE|FALSE (ssRNA)
RNA: GGGAGUUCUACAGUCCGACGAUCUUCAUGUUUUAAACCUUCUUCAUAGGUUCGUUUGGCUUCCUCAAACCGGUUUAGGAAUUCAAGGGCUGCUGCUUUUCUUGAAUAACCCUUGCCCCAGUCAGGCUUCAGGUCAACAGUCUUCAACAGAGGAUUGAGCAUCA
B11: chr13:42873775:42873776:+_ENSG00000023516_ENST00000025301|hu_hu|FALSE|FALSE (ssRNA)
RNA: GGGAGUUCUACAGUCCGACGAUCAGAAGACGAAAAAAAUGUUUUCUGUAAAUCACUAUCUUUAUCUGAAGCAUUAGAUGACCUAUAGAAACUCCUUUGGGUCCAAGGCUCUGAAAUUGAUGUUGUGACUGAAGUUUUCACAGACAACAGAGGAUUGAGCAUCA
B12: chr9:100389865:100389866:-_ENSG00000136925_ENST00000341170|hu_mus|FALSE|FALSE (ssRNA)
RNA: GGGAGUUCUACAGUCCGACGAUCUAUCAGUGGGACAGGUUCCUUGCAGACAAGUAUCUUCCGCAAACCCUAGGCCUUUCCUGGGUCUCCCUUCACCAACUUGGCGCUGCUCCCCGCCCUCGAGCCCACGCCCCCCGGCGCGCGCAACAGAGGAUUGAGCAUCA
B13: chr9:74904954:74904955:+_ENSMUSG00000007656_ENSMUST00000169492|mus_mus|FALSE|FALSE (ssRNA)
RNA: GGGAGUUCUACAGUCCGACGAUCUCAAAAGGAAGAUACAGAAGAAAUCAAUACAACAGAGGUCCUGUUAAAUAAGAGUAACAUACAAAGCUGUAAUCAUGAGAAAGUAAAGAAAGCCAGAGCAUUAAAGCUGUAAAACUUGCUCAACAGAGGAUUGAGCAUCA
B14: chr14:73742652:73742653:-_ENSG00000133961_ENST00000557597|hu_hu|FALSE|FALSE (ssRNA)
RNA: GGGAGUUCUACAGUCCGACGAUCCCCCUUUACCUUUGGCAAGAUUACUUACAACUCAUACAACUUCUUAAUAUCUGAGAACUAUUUAAAAUAUUCUAAAUGCAUAAAAAUAAAGAUUUUGGCUUUUGAUAUAUAUAAUAUUUACAACAGAGGAUUGAGCAUCA
B15: chr11:18422405:18422406:+_ENSG00000134333_ENST00000379412|hu_hu|motif|central (ssRNA)
RNA: GGGAGUUCUACAGUCCGACGAUCCAGCUUGGAGUUUGCAGUUACAUUAUAGUCUUUGCCAGAGACAAUCUUUGGUGUUCGGAGGAAAAGGCUGCCAUGUUGGAGAUCCAUCAUCUCUCCCUUCAAUUUGUCUUCGAUGACAUCCAACAGAGGAUUGAGCAUCA
B16: chr14:89338683:89338684:+_ENSG00000165533_ENST00000346301|hu_hu|hu_hu_hu_mus_False|58_108 (ssRNA)
RNA: GGGAGUUCUACAGUCCGACGAUCGUGGUUGUUGUUGACCAGGGCCAGCCUGAAGCAUUGGUGGGCCAAGUUUGUAUCUCCUAUUCCCACAGCUAUGUGCCCCAGGUUGUACCAGACAUCAGCUGCCUCUUCUUCAUUUUCAGCCAACAGAGGAUUGAGCAUCA
B17: chr2:198351390:198351391:-_ENSG00000144381_ENST00000345042|hu_hu|hu_hu_hu_mus_False|78_78 (ssRNA)
RNA: GGGAGUUCUACAGUCCGACGAUCUCAUUCCCACCCUCCACAGAAAGGCUGCUUCUGUUCUCAUCUGUGGUGACACAGCGCUACAGUCCUGAUGCUCACAGAACAGUAGAGAUGCCUCAGUGAUUUAAGUUGAAAGCAGGACACCAACAGAGGAUUGAGCAUCA
B18: chr4:34758383:34758384:-_ENSMUSG00000039967_ENSMUST00000047950|mus_mus|FALSE|FALSE (ssRNA)
RNA: GGGAGUUCUACAGUCCGACGAUCUUCAUCAUCUGAACCAUCGUUGUCAUUAAACACUAUGAAAUCUGUUGAAUAAAGACUAUUCUUUUUUAUGGGUCGCUGUUCCUGUUUAGCCACAGUAUUAAUAUUAGUCUUUUGAUUUUCCAACAGAGGAUUGAGCAUCA
B19: chr17:13115065:13115066:+_ENSMUSG00000068039_ENSMUST00000151287|mus_mus|FALSE|FALSE (ssRNA)
RNA: GGGAGUUCUACAGUCCGACGAUCGAUACUUGCUCCAGAAGCUUUUGCAACAUGCUUCAGGUCUCGUUUUAAAACUCUCCUAACAGCCAUGGCACCAGCUUCCACAAAAUACUUGAGAUACAUAUCAUCAAUGCCACCAGUGGUCAACAGAGGAUUGAGCAUCA
B20: chr15:31385891:31385892:-_ENSMUSG00000039100_ENSMUST00000090227|mus_mus|motif|central (ssRNA)
RNA: GGGAGUUCUACAGUCCGACGAUCAUUCACUCCUAAACAGACACCCCUAGGCCUUAGUCACUCAUUUCCAUCUAAGGUUCGGUAGGAUUGUCAUGAUUACAAAAUGAGGCACUCAGACAGAUAGACAGGAAUGGAGACAUACAUCAACAGAGGAUUGAGCAUCA
B21: chr4:17845017:17845018:+_ENSG00000109805_ENST00000514176|hu_mus|hu_hu_hu_mus_False|1_58 (ssRNA)
RNA: GGGAGUUCUACAGUCCGACGAUCGCUCUCUUAACUUGUAUCUUCAUUAAGGAACUCUGCAAGGUUAAGUUUACUUUUUCUAGUGCUAGCUGUUUUGGCUCGUCUGGGUAAUCUCAUCUUCAUUUCUGAUGGUGGUUUGGAACUCAACAGAGGAUUGAGCAUCA
B22: chr6:146524949:146524950:-_ENSMUSG00000040250_ENSMUST00000032427|mus_hu|FALSE|FALSE (ssRNA)
RNA: GGGAGUUCUACAGUCCGACGAUCCUGCCUGCAAGAUUCUGCCAUAUAAGGGCAGUGAUCCACAACAAACACUGUUUUAUGAGAUUCAGAAAAAAUCUUCAUUUUGUUUUAACUUUCGUGCCUGGUCCUGCAGUGAAAACGAACCAACAGAGGAUUGAGCAUCA

Biological target: T1, UNK ZnF1-3
Assay: nsRBNS (natural sequence RNA bind-n-seq); RBNS binding buffer (assumed for nsRBNS): 25 mM Tris pH 7.5, 150 mM KCl, 3 mM MgCl2, 0.01% Triton X-100, 500 ug/ml BSA, 20 U/ml SUPERase-In, 4 C; UNK is unkempt and MSI1 is Musashi-1; names of the RNAs are library labels; protein concentration not given here; high values mean tight binding

Row | Binder | binding signal [enrichment R]
1 | B1 | 0.799
2 | B2 | 1.36
3 | B3 | 0.693
4 | B4 | 1.29
5 | B5 | 1.1
6 | B6 | 0.972
7 | B7 | 0.536
8 | B8 | 0.705
9 | B9 | 1.45
10 | B10 | 0.607
11 | B11 | 0.809
12 | B12 | 1.19
13 | B13 | 2.34
14 | B14 | 1.07
15 | B15 | 0.638
16 | B16 | 0.492
17 | B17 | 1.4
18 | B18 | 0.418
19 | B19 | 0.985
20 | B20 | 1.25
21 | B21 | 0.331
22 | B22 | 1.02
